This is part of a sample that, as a whole, favours compounds with a hit. Of some 83,000 tested, about 20% had one in any assay.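 The endpoint reported here, percent growth, reads 100 for growth as untreated, 0 for no net growth and -100 for all cells dead.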 Unmarked numbers belong to inactive results. Calls of active or inactive are those of the source. The calls were made as follows: active = growth percent below 10; inactive = the rest.
What was measured:
Experiment in all cases: NCI-60 one-dose screen, 48 h (100 = growth as untreated, 0 = no growth, -100 = all killed)
Details in all cases: 10 µM unless noted
SR leukemia = tested on: SR leukemia
RPMI-8226 leukemia = tested on: RPMI-8226 leukemia
OVCAR-8 ovarian = tested on: OVCAR-8 ovarian
OVCAR-5 ovarian = tested on: OVCAR-5 ovarian
OVCAR-4 ovarian = tested on: OVCAR-4 ovarian
SK-OV-3 ovarian = tested on: SK-OV-3 ovarian
IGROV1 ovarian = tested on: IGROV1 ovarian
OVCAR-3 ovarian = tested on: OVCAR-3 ovarian
HS 578T breast = tested on: HS 578T breast
NCI/ADR-RES ovarian = tested on: NCI/ADR-RES ovarian
BT-549 breast = tested on: BT-549 breast
MDA-MB-435 melanoma = tested on: MDA-MB-435 melanoma
SW-620 colon = tested on: SW-620 colon
MCF7 breast = tested on: MCF7 breast
HCT-116 colon = tested on: HCT-116 colon
HCC-2998 colon = tested on: HCC-2998 colon
KM12 colon = tested on: KM12 colon
T-47D breast = tested on: T-47D breast

| Structure (SMILES) | growth (SR leukemia) | growth (RPMI-8226 leukemia) | growth (OVCAR-8 ovarian) | growth (OVCAR-5 ovarian) [%] | growth (OVCAR-4 ovarian) [%] | growth (SK-OV-3 ovarian) | growth (IGROV1 ovarian) | growth (OVCAR-3 ovarian) | growth (HS 578T breast) [%] | growth (NCI/ADR-RES ovarian) | growth (BT-549 breast) | growth (MDA-MB-435 melanoma) | growth (SW-620 colon) | growth (MCF7 breast) [%] | growth (HCT-116 colon) | growth (HCC-2998 colon) [%] | growth (KM12 colon) | growth (T-47D breast) |
| --- | --- | --- | --- | --- | --- | --- | --- | --- | --- | --- | --- | --- | --- | --- | --- | --- | --- | --- |
| COc1cccc(NC(=O)Cn2cc3c(=O)oc4ccccc4c3n2)c1 | 110% | 97.9% | 112% | 113 | 92.8 | 113% | 97.1% | 99.1% | 104 | 100% | 94.5% | 88.1% | 103% | 88.1 | 99.5% | 110 | 100% | – |
| Cc1ccc(C2=NN(c3ccc(S(N)(=O)=O)cc3)C(c3cn(-c4ccccc4)nc3-c3ccccc3)C2)cc1 (stereo unspecified) | 11.7% | 39.7% | 86.3% | 115 | 105 | 93.4% | 88.5% | 56.1% | 96.6 | 90.6% | – | 62.7% | 86.5% | 55.9 | 83.9% | 118 | 41.1% | 83.7% |
| COc1cc(C2C=C(C)N=C3SC(C)=NN32)cc(OC)c1OC (stereo unspecified) | 96.3% | 108% | 104% | 95.9 | 104 | 92.5% | 101% | 106% | 114 | 101% | – | 112% | 112% | 91.6 | 106% | 107 | 102% | 92.3% |
| COc1cc(OC)c(C(=O)/C=C/c2cccc(C#N)c2)c(OC)c1 | 3.17% (active) | 1.52% (active) | 7.46% (active) | 40.1 | 18.1 | 0.849% (active) | 9.48% (active) | 9.13% (active) | 17.6 | 14.8% | – | 7.3% (active) | 6.58% (active) | 15 | 2.91% (active) | 14.4 | 6.41% (active) | 4.14% (active) |
| O=C(CNC(=O)c1cccc2ccccc12)Nc1ccccc1Oc1ccccc1 | 13.1% | 19.8% | 13.4% | 52.4 | 36 | 23.3% | 32.1% | -30.5% (active) | 29.9 | 10.3% | -0.557% (active) | – | 22.8% | 11.3 | -2.26% (active) | 21 | 9.93% (active) | 12.1% |
| CCN1C(=O)N(CC)C2C1NN=c1s/c(=C\c3cccc(F)c3)c(=O)n12 (stereo unspecified) | 4.36% (active) | -0.526% (active) | 21.2% | 55.6 | 44.1 | 72.3% | 29.9% | -2.21% (active) | 17.9 | 5.73% (active) | 17.1% | -34.1% (active) | 28.5% | 20 | 6.81% (active) | 19.5 | 11.2% | – |
| Nc1nc(-c2cc3ccccc3o2)cc(=O)c(=O)[nH]1 | 90.9% | 95.7% | 107% | 105 | 102 | 96.7% | 100% | 102% | 88.2 | 109% | 106% | – | 102% | 91 | 110% | – | 105% | 104% |
| COc1ccccc1OCC(=O)Nc1sc2c(c1C(N)=O)CCC2 | 65.2% | 66.2% | 76.9% | 107 | 83.2 | 69.9% | -10.4% (active) | 92.1% | 55.5 | 79.1% | – | 78.9% | 64.5% | 27.8 | 63.1% | 58.8 | 105% | 62.5% |
| COc1c(NC[C@H]2OC(O)[C@H](O)[C@@H](O)[C@@H]2O)c(=O)c1=O (stereo partly specified) | 119% | 101% | 101% | 103 | 84.4 | 106% | 120% | 113% | 101 | 101% | – | – | 101% | 103 | 100% | 97.9 | 111% | 95.3% |
